The record followed here is the supplement of paper PMC4022240.

± gives the standard deviation.

What all share (experiment): peptide microarray binding signal (635 nm), min-max normalized on array (fraction of array maximum); higher = stronger binding
For assay [1], the target named is T1, HaloTag-ATRX ADD domain (163-292).
T1 chain: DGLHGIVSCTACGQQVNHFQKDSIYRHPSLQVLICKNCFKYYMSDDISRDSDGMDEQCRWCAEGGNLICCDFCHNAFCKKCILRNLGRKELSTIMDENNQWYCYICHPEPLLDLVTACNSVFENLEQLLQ
Here is the method:
(§1)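 Histone 13-mer peptides were synthesized as cellulose conjugates with a C-terminal 20-atom PEG linker and printed in triplicate on nitrocellulose. The sequence given is the unmodified backbone; PTMs (Kme1/2/3, Kac, Sph/Tph, Rme/Rme2a/Rme2s, Rcit) are listed in the label and the 'peptide modifications' condition. Slides were probed at 4 °C for 1 h with biotin-labelled (HQ)5-HaloTag reader fusions (ATRX-ADD, ING2-PHD) then streptavidin-Alexa647, or with rabbit histone antibodies then anti-rabbit Alexa647. The mean 635 nm signal of the triplicate spots was scaled 0-1 between the lowest and highest values on each array.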

In assay [2] the target is HaloTag-ING2 PHD (mouse Ing2 200-280). As to the method:
as §1

Assay [3] addresses anti-H3K4me3 antibody ab8580. As to the method: as §1
The target in assay [4] is anti-H3K9me3 antibody ab8898. As to the method:
as §1

Setting [5] is: peptide region: H2B 7-19, peptide modifications: H2BK11ac H2BK12ac H2BK15ac H2BK16ac, binder concentration: 1:2,000 dilution.
Setting [6] is: peptide region: H2B 7-19, peptide modifications: H2BK11ac H2BK12ac H2BK15ac H2BK16ac, binder concentration: 1:10,000 dilution.
Where [7] appears, read: peptide region: H2B 1-13, peptide modifications: H2BK5ac, binder concentration: 1:2,000 dilution.
[8] abbreviates: peptide region: H2B 1-13, peptide modifications: H2BK5ac, binder concentration: 1:10,000 dilution.
The mark [9] stands for this setting: peptide region: H2B 7-19, peptide modifications: H2BK11ac H2BK12ac H2BS14ph H2BK15ac, binder concentration: 1:2,000 dilution.
The mark [10] stands for this setting: peptide region: H2B 7-19, peptide modifications: H2BK11ac H2BK12ac H2BS14ph H2BK15ac, binder concentration: 1:10,000 dilution.
Where [11] appears, read: peptide region: H2B 7-19, binder concentration: 1:2,000 dilution.
Setting [12] is: peptide region: H2B 7-19, binder concentration: 1:10,000 dilution.
Setting [13] is: peptide region: H2B 7-19, peptide modifications: H2BK11ac H2BK12ac H2BS14ph, binder concentration: 1:2,000 dilution.
The mark [14] stands for this setting: peptide region: H2B 7-19, peptide modifications: H2BK11ac H2BK12ac H2BS14ph, binder concentration: 1:10,000 dilution.

B1: H2B 7-19 A P A P Kac Kac G S Kac Kac A V T (peptide)
chain: APAPKKGSKKAVT
On to B1, for which the “peptide microarray binding signal” value in assay [1] (peptide region: H2B 7-19, peptide modifications: H2BK11ac H2BK12ac H2BK15ac H2BK16ac, binder concentration: 50 nM) was found to be 0.0047 ± 0.00016; in assay [1] (peptide region: H2B 7-19, peptide modifications: H2BK11ac H2BK12ac H2BK15ac H2BK16ac, binder concentration: 500 nM), 0.00329 ± 0.00049; in assay [2] (peptide region: H2B 7-19, peptide modifications: H2BK11ac H2BK12ac H2BK15ac H2BK16ac, binder concentration: 10 nM), 0.00555 ± 0.00016; in assay [2] (peptide region: H2B 7-19, peptide modifications: H2BK11ac H2BK12ac H2BK15ac H2BK16ac, binder concentration: 100 nM), 0.00524 ± 0.00027; in assay [3] (setting [5]), 0.000264 ± 1e-05; in assay [3] (setting [6]) it was 0.000742 ± 1.3e-05. Moreover, the “peptide microarray binding signal” value came out at 0.000982 ± 5.2e-05 in assay [4] (setting [5]) and 0.00167 ± 2.8e-05 in assay [4] (setting [6]).

B2: H2B 1-13 P E P A Kac S A P A P K K G (peptide)
chain: PEPAKSAPAPKKG
For the molecule B2, the “peptide microarray binding signal” value in assay [1] (peptide region: H2B 1-13, peptide modifications: H2BK5ac, binder concentration: 50 nM) was determined as 0.005486 ± 3.9e-05; in assay [1] (peptide region: H2B 1-13, peptide modifications: H2BK5ac, binder concentration: 500 nM), 0.0105 ± 0.00072; in assay [2] (peptide region: H2B 1-13, peptide modifications: H2BK5ac, binder concentration: 10 nM), 0.0119 ± 0.00078; in assay [2] (peptide region: H2B 1-13, peptide modifications: H2BK5ac, binder concentration: 100 nM), 0.0115 ± 0.00093; in assay [3] (setting [7]), 0.00421 ± 0.0021; in assay [3] (setting [8]), 0.00137 ± 4.9e-05. In addition, the entries for the “peptide microarray binding signal” value in assay [4] (setting [7]) and in assay [4] (setting [8]) were 0.00192 ± 0.00022 and 0.0019 ± 0.00011, respectively.

B3: H2B 7-19 A P A P Kac Kac G Sph Kac K A V T (peptide)
chain: APAPKKGSKKAVT
On to B3, for which the “peptide microarray binding signal” value in assay [1] (peptide region: H2B 7-19, peptide modifications: H2BK11ac H2BK12ac H2BS14ph H2BK15ac, binder concentration: 50 nM) came out at 0.001661 ± 1.4e-05; in assay [1] (peptide region: H2B 7-19, peptide modifications: H2BK11ac H2BK12ac H2BS14ph H2BK15ac, binder concentration: 500 nM) it was 0.00238 ± 7.1e-05; in assay [2] (peptide region: H2B 7-19, peptide modifications: H2BK11ac H2BK12ac H2BS14ph H2BK15ac, binder concentration: 10 nM) it was 0.002447 ± 1.4e-05; in assay [2] (peptide region: H2B 7-19, peptide modifications: H2BK11ac H2BK12ac H2BS14ph H2BK15ac, binder concentration: 100 nM), 0.000709; in assay [3] (setting [9]), 0.000774 ± 0.00015; in assay [3] (setting [10]), 0.000685 ± 7.2e-06. The results for the “peptide microarray binding signal” value in assay [4] (setting [9]) and in assay [4] (setting [10]) were 0.000242 ± 2.5e-06 and 0.000461, respectively.

B4: H2B 7-19 A P A P K K G S K K A V T (peptide)
chain: APAPKKGSKKAVT
B4: the “peptide microarray binding signal” value came out at 0.002382 ± 1.1e-05 in assay [1] (peptide region: H2B 7-19, binder concentration: 50 nM); 0.00743 ± 0.0029 in assay [1] (peptide region: H2B 7-19, binder concentration: 500 nM); 0.00328 ± 6.2e-05 in assay [2] (peptide region: H2B 7-19, binder concentration: 10 nM); 0.00283 ± 4.6e-05 in assay [2] (peptide region: H2B 7-19, binder concentration: 100 nM); 0.0043 ± 0.0018 in assay [3] (setting [11]); 0.00114 ± 1.2e-05 in assay [3] (setting [12]). Moreover, the “peptide microarray binding signal” value in assay [4] (setting [11]) was determined as 0.00116 ± 9.9e-05; in assay [4] (setting [12]) it was 0.001211 ± 1.2e-05.

B5: H2B 7-19 A P A P Kac Kac G Sph K K A V T (peptide)
chain: APAPKKGSKKAVT
With B5, the “peptide microarray binding signal” value came to 0.00197 ± 4e-05 in assay [1] (peptide region: H2B 7-19, peptide modifications: H2BK11ac H2BK12ac H2BS14ph, binder concentration: 50 nM); 0.00252 ± 9e-05 in assay [1] (peptide region: H2B 7-19, peptide modifications: H2BK11ac H2BK12ac H2BS14ph, binder concentration: 500 nM); 0.0046 ± 0.00019 in assay [2] (peptide region: H2B 7-19, peptide modifications: H2BK11ac H2BK12ac H2BS14ph, binder concentration: 10 nM); 0.00163 ± 3.3e-05 in assay [2] (peptide region: H2B 7-19, peptide modifications: H2BK11ac H2BK12ac H2BS14ph, binder concentration: 100 nM); 0.00215 ± 8.8e-05 in assay [3] (setting [13]); 0.000628 ± 6.7e-06 in assay [3] (setting [14]). Moreover, the “peptide microarray binding signal” value in assay [4] (setting [13]) came to 0.000423 ± 1.8e-05; in assay [4] (setting [14]) it was 0.00075 ± 4e-05.
